Results reported in PubChem BioAssay.
Inconclusive results are not listed. The source made the active and inactive calls.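 How the source made its calls, unless noted: active means inhibition over a set limit, the all-compound mean plus 3 SD, in both replicate runs; inconclusive means over that limit in just one replicate run; inactive means at or under that limit in both runs.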

Legend:
[1] = reducers of endogenous Her2 protein level, primary screen, SKBR3 breast tumor cells, AlphaScreen, ATP viability (AID 461;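 active means Her2 level under about 52% in both replicate screens, with viability over 70% of control, limit read from the data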;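 on Her2 level: lower value means less Her2 protein in the cells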;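 on viability: percent of carrier control wells set as 100% viability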); settings: 18-24 h, measured here: SKBR3 viability, ATP luminescence, at 10 µM
[2] = target: Receptor tyrosine-protein kinase erbB-2 (Homo sapiens) (UniProt P04626); test: as above; settings: 18-24 h, at 10 µM, stronger effect = lower value
Receptor tyrosine-protein kinase erbB-2 (Homo sapiens), sequence (P04626 whole entry, looked up): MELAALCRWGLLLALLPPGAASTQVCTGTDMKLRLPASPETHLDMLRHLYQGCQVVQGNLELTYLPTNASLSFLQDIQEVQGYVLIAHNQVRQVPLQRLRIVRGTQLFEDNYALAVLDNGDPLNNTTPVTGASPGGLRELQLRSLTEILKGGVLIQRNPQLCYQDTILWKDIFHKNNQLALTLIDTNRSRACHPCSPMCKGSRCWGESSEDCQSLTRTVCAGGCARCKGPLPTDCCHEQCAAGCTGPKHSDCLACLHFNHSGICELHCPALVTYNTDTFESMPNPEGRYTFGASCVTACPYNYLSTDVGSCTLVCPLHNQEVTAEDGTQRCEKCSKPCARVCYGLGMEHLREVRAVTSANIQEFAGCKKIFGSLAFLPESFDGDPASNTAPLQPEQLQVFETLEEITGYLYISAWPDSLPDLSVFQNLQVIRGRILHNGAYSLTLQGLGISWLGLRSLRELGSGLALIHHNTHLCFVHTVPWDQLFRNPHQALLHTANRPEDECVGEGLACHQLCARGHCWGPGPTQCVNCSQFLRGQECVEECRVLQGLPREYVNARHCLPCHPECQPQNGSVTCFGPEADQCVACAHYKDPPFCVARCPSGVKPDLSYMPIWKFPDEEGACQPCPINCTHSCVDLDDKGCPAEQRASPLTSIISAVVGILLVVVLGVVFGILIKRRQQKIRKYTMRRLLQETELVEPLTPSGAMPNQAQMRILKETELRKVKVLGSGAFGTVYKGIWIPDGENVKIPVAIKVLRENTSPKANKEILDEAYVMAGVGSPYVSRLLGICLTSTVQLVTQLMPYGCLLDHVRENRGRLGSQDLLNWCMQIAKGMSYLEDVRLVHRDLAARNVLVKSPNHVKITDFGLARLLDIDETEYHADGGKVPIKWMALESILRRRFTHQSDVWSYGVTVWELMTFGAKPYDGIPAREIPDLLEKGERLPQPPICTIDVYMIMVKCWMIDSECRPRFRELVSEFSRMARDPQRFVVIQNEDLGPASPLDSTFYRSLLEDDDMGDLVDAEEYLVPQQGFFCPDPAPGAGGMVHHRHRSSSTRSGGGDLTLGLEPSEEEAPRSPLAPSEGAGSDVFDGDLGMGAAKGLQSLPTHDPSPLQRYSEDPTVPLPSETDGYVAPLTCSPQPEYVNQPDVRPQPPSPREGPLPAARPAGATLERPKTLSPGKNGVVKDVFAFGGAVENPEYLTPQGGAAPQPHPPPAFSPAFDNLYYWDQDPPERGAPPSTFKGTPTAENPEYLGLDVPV

[3] = SK-BR-3 cell growth inhibitors, pilot screen, 24 h, human (AID 572;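 active means viability at or below 10% of carrier control in both of two separate runs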;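 further: compound exposure lasted between 18 and 24 h rather than exactly 24 h; 100% = carrier-treated control wells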); settings: SK-BR-3 viability, CellTiter-Glo luminescence, at 10 µM, stronger effect = lower value
[4] = HUVEC growth inhibition – cell-based, human, primary screen (AID 575;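 active means viability at or below 30% in both replicate assays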;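 further: 100% = median of untreated cell wells with 0.1% DMSO on each plate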); settings: HUVEC proliferation, CellTiter-Glo luminescence, 72 h; at 10 µM; stronger effect = lower value
[5] = growth inhibitors of H69AR lung tumor, primary screen, human, duplicate replicates (AID 580;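 active means viability at or under a set limit in both replicates, limit being median viability minus 3 SD, cut at about 48% in these data, passing the limit was not always enough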;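 further: 100% = mean luminescence of untreated wells and 0% = no signal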); settings: H69AR lung tumor cells viability, ATP luminescence, 72 h; at 10 µM; stronger effect = lower value
[6] = reversal of MRP1-mediated doxorubicin resistance, pilot screen, H69AR cells, doxorubicin co-treatment (AID 601;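 active means viability loss from added drug above about 55%, and viability with drug at most 40%, in both replicates, limit read from the data, passing the limit was not always enough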); settings: CellTiter-Glo, 72 h, at 10 µM; for differential viability (reversal): stronger effect = higher value
[7] = 384-well plate pilot, post-Golgi transport modulator project, inhibition of yeast transport mutant growth (AID 636; in the data active means inhibition above about 31%); settings: absorbance 615 nm, about 18 h, stronger effect = higher value
[8] = growth suppression of yeast trafficking mutant, preliminary HTS, modulators of trafficking downstream of Golgi apparatus project, 1536-format plate, OD 615 nm (AID 637; in the data active means inhibition above about 30%); settings: yeast transport mutant growth, absorbance 615 nm, 18 h; stronger effect = higher value
[9] = OD615 S. cerevisiae growth inhibition, permissive medium, pilot counter-assay, permissive growth control for S. cerevisiae lifespan shortening project (AID 705;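 active means growth inhibition above 25% in both replicates, a cutoff set 3 SD above the mean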); settings: OD615, 24 h, at 10 µM, stronger effect = higher value
[10] = Restrictive medium S. cerevisiae growth inhibition, OD615, pilot screen of yeast lifespan reduction project, restrictive growth control (AID 706;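 active means growth inhibition above a set limit, 3 SD over mean compound inhibition, in both replicates, cut at about 43% in these data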;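 further: modified DeaD lifespan yeast strain shifted to restrictive glucose medium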); settings: OD615, 48 h, at 10 µM, stronger effect = higher value
[11] = viability gain of MRP-1-high H69AR cells under doxorubicin, pilot screen, MRP-1 activator project, CellTiter-Glo, duplicate (AID 807;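 active means viability increase at or above a cutoff of the median across tested compounds plus 3 SD, cut at about 8.5% in these data, passing the limit was not always enough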;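 further: compound pretreatment 18-22 h then 72 h combined with doxorubicin; 0% = doxorubicin alone and 100% = vehicle without doxorubicin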); settings: H69AR viability with doxorubicin, CellTiter-Glo luminescence; at 10 µM; stronger effect = higher value
[12] = growth suppression of beta-catenin knockout HCT116, pilot screen, human colon tumor cells (AID 823;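 active means cell viability at or below a set limit in both duplicate runs, the limit being the all-compound median minus 4 SD, cut at about 23% in these data, passing the limit was not always enough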;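 further: 0% = wells killed by 20 µM Hyamine and 100% = untreated DMSO cell wells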); settings: CellTiter-Glo, 60 h, at 10 µM, stronger effect = lower value
[13] = growth suppression of PTEN-deleted HCT116, pilot screen, cell-based, HCT116 clonal line, CellTiter-Glo (AID 824;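 active means viability at or below 27.92% in each of two runs, the all-compound median minus 4 SD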;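 further: 0% = 20 µM Hyamine control and 100% = vehicle cell control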); settings: 60 h, at 10 µM, stronger effect = lower value
[14] = inhibitors of the yeast RAM network, pilot screen, dse1pr::URA3 reporter, 5-FOA selection (AID 869);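 further: 0% = DMSO wells with no growth and 100% = 10 µM 1-NA-PP1 with full growth; RAM network block rescues cells from 5-FOA so hits raise OD615 growth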; settings: S. cerevisiae dse1pr::URA3 5-FOA growth, OD615, 2 d; at 10 µM; stronger effect = higher value; strain carries analog-sensitive mutant Cbk1 kinase
[15] = RAM signaling pathway blockade in yeast – S. cerevisiae, Pdr1DBD-CYC8 efflux-inhibited sensitized strain, primary screen (AID 1298;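 active means RAM network inhibition above 8.4% in each of two replicates, 3 SD over the compound average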;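 further: 0% = DMSO untreated cells without growth and 100% = 10 µM 1-NA-PP1 full growth; higher means more yeast growth rescued from 5-FOA killing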); settings: S. cerevisiae cbk1-as DSE1-URA3 strain, 5-FOA growth OD615, 2 d; at 50 µM; stronger effect = higher value
[16] = H69AR cells + 2 uM doxorubicin, measured here: viability with 2 uM doxorubicin, stronger effect = lower value
[17] = H69AR cells, compound alone cytotoxicity

SMILES | viability [1] | Her2 level [2] | viability [3] | viability [4] | viability [5] | differential viability (reversal) ([6]; H69AR cells + 2 uM doxorubicin) | viability [6, 16] | viability [6, 17] | inhibition [7] | inhibition [8] | growth inhibition [9] | growth inhibition [10] | viability increase [11] | viability [12] | viability [13] | inhibition [14] | RAM network inhibition [15]
CCOC(=O)N1CCN(C(=O)c2ccc3nc4ccsc4c(=O)n3c2)CC1 | 97.5% | 102% (inactive) | 97.5% (inactive) | 87.2% (inactive) | 89.4% (inactive) | -1.36% (inactive) | 90.8% | 89.4% | -7.87% (inactive) | -6.39% (inactive) | 5.57% (inactive) | 7.09% (inactive) | -4.18% (inactive) | 101% (inactive) | 101% (inactive) | 0.335% (inactive) | -0.16% (inactive)
COc1ccc(NS(=O)(=O)c2ccc(NC(C)=O)cc2)cc1OC | 98.5% | 99% (inactive) | 98.5% (inactive) | 83.5% (inactive) | 94.5% (inactive) | 4.97% (inactive) | 89.5% | 94.5% | 2.69% (inactive) | 35.7% (active) | 0.65% (inactive) | -9.44% (inactive) | 0.44% (inactive) | 85.4% (inactive) | 85.2% (inactive) | 1.85% (inactive) | -1.59% (inactive)
COc1ccc(CCNC(=O)c2cc3sc(Cl)cc3n2C)cc1OC | 89.5% | 94% (inactive) | 89.5% (inactive) | 98.3% (inactive) | 90.7% (inactive) | -3.9% (inactive) | 94.6% | 90.7% | -3.59% (inactive) | -8% (inactive) | -5.07% (inactive) | 12.9% (inactive) | 3.32% (inactive) | 65.2% (inactive) | 77.3% (inactive) | 0.605% (inactive) | 1.25% (inactive)
c1ccc2c(c1)nc(NCCN1CCOCC1)c1nncn12 | 92% | 102% (inactive) | 92% (inactive) | 109% (inactive) | 94.7% (inactive) | 8.78% (inactive) | 85.9% | 94.7% | -1.67% (inactive) | 2.5% (inactive) | -10.4% (inactive) | -3.62% (inactive) | 1.59% (inactive) | 103% (inactive) | 103% (inactive) | -0.055% (inactive) | -0.1% (inactive)
O=C(O)CC(NC(=O)c1ccccc1NC(=O)c1ccccc1)C(=O)O (stereo not drawn) | 86.5% | 154% (inactive) | 86.5% (inactive) | 93.5% (inactive) | 97.2% (inactive) | 6.64% (inactive) | 90.5% | 97.2% | 3.97% (inactive) | 35.3% (active) | -0.82% (inactive) | -3.04% (inactive) | -0.74% (inactive) | 108% (inactive) | 96.5% (inactive) | 0.785% (inactive) | 0.47% (inactive)
COC(=O)C1=C(C)Nc2nnnn2C1c1ccc(Cl)cc1Cl (stereo not drawn) | 110% | 80% (inactive) | 110% (inactive) | 114% (inactive) | 93.3% (inactive) | -5.04% (inactive) | 98.4% | 93.3% | -1.97% (inactive) | -0.63% (inactive) | 2.67% (inactive) | -1.33% (inactive) | -5.06% (inactive) | 98% (inactive) | 91.5% (inactive) | 0.54% (inactive) | 0.11% (inactive)
Oc1ccccc1-c1nnc(COc2ccc(Cl)cc2Cl)o1 | 96% | 97.5% (inactive) | 96% (inactive) | 101% (inactive) | 63.3% (inactive) | -12.9% (inactive) | 76.1% | 63.3% | -8.8% (inactive) | 0.5% (inactive) | -10.2% (inactive) | -11.7% (inactive) | -1.77% (inactive) | 92.3% (inactive) | 86.6% (inactive) | 1.82% (inactive) | 7.07% (inactive)
COc1ccc2[nH]c(C)c(CCN3C(=O)OC(C)(C)C3(C)O)c2c1 (stereo not drawn) | 100% | 108% (inactive) | 100% (inactive) | 102% (inactive) | 81.5% (inactive) | -10.4% (inactive) | 91.9% | 81.5% | -5.73% (inactive) | -6.67% (inactive) | 4.92% (inactive) | -5.26% (inactive) | -1.56% (inactive) | 107% (inactive) | 96.4% (inactive) | 1.92% (inactive) | 2.87% (inactive)
Cc1cccc(NC(=O)CS(=O)(=O)c2cn(C)c3ccccc23)c1 | 98% | 95.5% (inactive) | 98% (inactive) | 105% (inactive) | 90.6% (inactive) | -1.36% (inactive) | 92% | 90.6% | -3.47% (inactive) | -0.98% (inactive) | 1.62% (inactive) | -12% (inactive) | -3.05% (inactive) | 97.1% (inactive) | 92.6% (inactive) | 1.98% (inactive) | 4.28% (inactive)
CCOCCCNC(=O)C(NC(=O)c1ccccn1)c1ccc(C)cc1 (stereo not drawn) | 94.5% | 120% (inactive) | 94.5% (inactive) | 104% (inactive) | 106% (inactive) | 8.57% (inactive) | 97.3% | 106% | -2.6% (inactive) | 1.9% (inactive) | -4.42% (inactive) | 1.57% (inactive) | -0.13% (inactive) | 108% (inactive) | 97.3% (inactive) | 0.07% (inactive) | 0.36% (inactive)
Cc1ccc(C2CC(c3ccc(C)cc3)n3nc(N)nc3N2)cc1 (stereo not drawn) | 95% | 109% (inactive) | 95% (inactive) | 102% (inactive) | 88.5% (inactive) | -8.68% (inactive) | 97.1% | 88.5% | -1.79% (inactive) | -1% (inactive) | 1.83% (inactive) | 12.3% (inactive) | -0.92% (inactive) | 96.7% (inactive) | 93.1% (inactive) | 1.34% (inactive) | 1.75% (inactive)
O=C(C(Cc1ccccc1)n1cccc1)N1CCCCCC1 (stereo not drawn) | 99% | 102% (inactive) | 99% (inactive) | 87.6% (inactive) | 95.6% (inactive) | 11.2% (inactive) | 84.4% | 95.6% | -0.13% (inactive) | -6.89% (inactive) | -11.2% (inactive) | -7.42% (inactive) | -2.42% (inactive) | 95.3% (inactive) | 88% (inactive) | 1.68% (inactive) | 2.67% (inactive)
CCSc1nnc(N2C(=O)CC(c3ccsc3)C3=C2CC(C)(C)CC3=O)s1 (stereo not drawn) | 89% | 108% (inactive) | 89% (inactive) | 81.3% (inactive) | 89% (inactive) | -15% (inactive) | 104% | 89% | -6.67% (inactive) | 9.5% (inactive) | 2.55% (inactive) | 0.01% (inactive) | -1.55% (inactive) | 103% (inactive) | 94.9% (inactive) | 0.195% (inactive) | 3.19% (inactive)
Cc1c(-n2c(CN3C(=O)c4ccccc4C3=O)nc3ccccc3c2=O)c(=O)n(-c2ccccc2)n1C | 93.5% | 110% (inactive) | 93.5% (inactive) | 105% (inactive) | 101% (inactive) | 3.82% (inactive) | 97% | 101% | -1.76% (inactive) | 4.6% (inactive) | -2.33% (inactive) | 2.67% (inactive) | -1.08% (inactive) | 102% (inactive) | 99.6% (inactive) | 1.4% (inactive) | 5.4% (inactive)
N#CCCN(Cc1cccnc1)C(=O)Nc1ccc(Cl)c(Cl)c1 | 118% | 94% (inactive) | 118% (inactive) | 94.6% (inactive) | 91.2% (inactive) | 9.8% (inactive) | 81.4% | 91.2% | 0.13% (inactive) | 3.28% (inactive) | -13.1% (inactive) | -14.9% (inactive) | 0.83% (inactive) | 95.3% (inactive) | 102% (inactive) | 0.065% (inactive) | 4.53% (inactive)
CCOc1ccc(-c2cc(CCCC(=O)N3CCN(c4ccc(OC)cc4)CC3)no2)cc1 | 85% | 104% (inactive) | 85% (inactive) | 77.8% (inactive) | 67.7% (inactive) | -2.52% (inactive) | 70.2% | 67.7% | 4.1% (inactive) | -2.67% (inactive) | 2.23% (inactive) | 1.43% (inactive) | -3.39% (inactive) | 81.7% (inactive) | 82.5% (inactive) | 2.54% (inactive) | 8.59% (inactive)
CCOC(=O)N1CCN(C(=O)c2c(-c3ccccc3)noc2C)CC1 | 78% | 104% (inactive) | 78% (inactive) | 96.6% (inactive) | 95.2% (inactive) | 5.67% (inactive) | 89.5% | 95.2% | -6.67% (inactive) | -2.5% (inactive) | -9.5% (inactive) | -0.595% (inactive) | -2.25% (inactive) | 104% (inactive) | 87.6% (inactive) | 3% (inactive) | 4.25% (inactive)
Cc1ccccc1NC(=O)C1CCCN(S(=O)(=O)c2cccc3cccnc23)C1 (stereo not drawn) | 90.5% | 96.5% (inactive) | 90.5% (inactive) | 94.6% (inactive) | 93.2% (inactive) | 0.99% (inactive) | 92.2% | 93.2% | -1.73% (inactive) | -5.25% (inactive) | -13.1% (inactive) | -16.6% (inactive) | -2.23% (inactive) | 82.1% (inactive) | 81.2% (inactive) | 3.01% (inactive) | 1.93% (inactive)
Cc1cc(C)n2nc(SCc3nc4ccccc4[nH]3)nc2n1 | 87.5% | 81% (inactive) | 87.5% (inactive) | 98.3% (inactive) | 95.7% (inactive) | 8.56% (inactive) | 87.2% | 95.7% | 2.13% (inactive) | 3.28% (inactive) | -5.58% (inactive) | 15.5% (inactive) | -2.9% (inactive) | 91.2% (inactive) | 95.5% (inactive) | 1.77% (inactive) | 1.24% (inactive)
